# Measurements reported in the supplement of paper PMC8728848.
# The sample as a whole holds a higher share of the strongest signals than the screen did.
# B1: DrGRIFIN (Danio rerio), Q6DGJ1 (protein)
# chain: MTLRFEASCPDGLCPGWSVILKGETPPEASKFEINFLCDRDDRVAFHFNPRFTESDIICNSYMANRWGQEERCNHFPLGVEEPFQIEIYSDNDHFHVYIDKAKVMQYKHRVEDLKTITKLQVVNDVKISSLEITKKLFY
# Key:
# Test in all cases: glycan array binding signal (z-score within array); higher = stronger binding
# Conditions in all cases: glycan notation: IUPAC condensed, linker removed
# [1] = target: Fuc(a1-2)[Gal(a1-3)]Gal(b1-3)GlcNAc
# Procedure, shortened: (§1)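 Negative Z-scores can be read as non-binding. The Z-score is calculated within each array and then averaged across arrays of one protein sequence at different concentrations or buffers and across linkers. Arrays, 3228 in all, were curated from the Consortium for Functional Glycomics database and kept only where the protein sequence was available.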
# [2] = target: Fuc(a1-2)[Gal(a1-3)]Gal(b1-3)GlcNAc(b1-2)Man(a1-3)[Fuc(a1-2)[Gal(a1-3)]Gal(b1-3)GlcNAc(b1-2)Man(a1-6)]Man(b1-4)GlcNAc(b1-4)GlcNAc
# Procedure, shortened: as §1
# [3] = target: Fuc(a1-2)[Gal(a1-3)]Gal(b1-3)GlcNAc(b1-3)GalNAc
# Procedure, shortened: as §1
# [4] = target: Fuc(a1-2)[Gal(a1-3)]Gal(b1-3)GlcNAc(b1-6)GalNAc
# Procedure, shortened: as §1
# [5] = target: Fuc(a1-2)[Gal(a1-3)]Gal(b1-4)Glc
# Procedure, shortened: as §1
# [6] = target: Fuc(a1-2)[Gal(a1-3)]Gal(b1-4)GlcNAc
# Procedure, shortened: as §1
# [7] = target: Fuc(a1-2)[Gal(a1-3)]Gal(b1-4)GlcNAc(b1-2)Man
# Procedure, shortened: as §1
# [8] = target: Fuc(a1-2)[Gal(a1-3)]Gal(b1-4)GlcNAc(b1-2)Man(a1-3)[Fuc(a1-2)[Gal(a1-3)]Gal(b1-4)GlcNAc(b1-2)Man(a1-6)]Man(b1-4)GlcNAc(b1-4)GlcNAc
# Procedure, shortened: as §1
# [9] = target: Fuc(a1-2)[Gal(a1-3)]Gal(b1-4)GlcNAc(b1-2)Man(a1-3)[Fuc(a1-2)[Gal(a1-3)]Gal(b1-4)GlcNAc(b1-2)Man(a1-6)]Man(b1-4)GlcNAc(b1-4)[Fuc(a1-6)]GlcNAc
# Procedure, shortened: as §1
# [10] = target: Fuc(a1-2)[Gal(a1-3)]Gal(b1-4)GlcNAc(b1-3)GalNAc
# Procedure, shortened: as §1
# [11] = target: Fuc(a1-2)[Gal(a1-3)]Gal(b1-4)GlcNAc(b1-3)[Fuc(a1-2)[Gal(a1-3)]Gal(b1-4)GlcNAc(b1-6)]GalNAc
# Procedure, shortened: as §1
# [12] = target: Fuc(a1-2)[Gal(a1-3)]Gal(b1-4)[Fuc(a1-3)]GlcNAc(b1-3)GalNAc
# Procedure, shortened: as §1
# [13] = target: Fuc(a1-2)[GalNAc(a1-3)]Gal(b1-4)GlcNAc(b1-6)GalNAc
# Procedure, shortened: as §1
# [14] = target: Fuc(a1-3)[Gal(b1-4)]GlcNAc(b1-6)[Gal(b1-3)GlcNAc(b1-3)]Gal(b1-4)Glc
# Procedure, shortened: as §1
# [15] = target: Gal(b1-3)GlcNAc(b1-2)Man(a1-3)[Gal(b1-3)GlcNAc(b1-2)Man(a1-6)]Man(b1-4)GlcNAc(b1-4)[Fuc(a1-6)]GlcNAc
# Procedure, shortened: as §1
# [16] = target: Gal(b1-3)GlcNAc(b1-3)Gal(b1-4)GlcNAc(b1-3)Gal(b1-4)GlcNAc(b1-2)[Gal(b1-3)GlcNAc(b1-3)Gal(b1-4)GlcNAc(b1-3)Gal(b1-4)GlcNAc(b1-6)]Man(a1-6)[Gal(b1-3)GlcNAc(b1-3)Gal(b1-4)GlcNAc(b1-3)Gal(b1-4)GlcNAc(b1-2)Man(a1-3)]Man(b1-4)GlcNAc(b1-4)[Fuc(a1-6)]GlcNAc
# Procedure, shortened: as §1
# [17] = target: Gal(b1-3)[Fuc(a1-4)]GlcNAc
# Procedure, shortened: as §1
# Gal(b1-4)Glc = target: Gal(b1-4)Glc
# Procedure, shortened: as §1
# Gal(b1-4)Glc6S = target: Gal(b1-4)Glc6S
# Procedure, shortened: as §1
# [18] = target: Gal(b1-4)GlcNAc(a1-6)Gal(b1-4)GlcNAc
# Procedure, shortened: as §1
# [19] = target: Gal(b1-4)GlcNAc(b1-2)Man(a1-6)[GlcNAc(b1-2)Man(a1-3)]Man(b1-4)GlcNAc(b1-4)GlcNAc
# Procedure, shortened: as §1
# [20] = target: Gal(b1-4)GlcNAc(b1-3)Gal(b1-4)GlcNAc(b1-2)[Gal(b1-4)GlcNAc(b1-3)Gal(b1-4)GlcNAc(b1-6)]Man(a1-6)[Gal(b1-4)GlcNAc(b1-3)Gal(b1-4)GlcNAc(b1-2)Man(a1-3)]Man(b1-4)GlcNAc(b1-4)GlcNAc
# Procedure, shortened: as §1
# Gal3S6S(b1-4)GlcNAc = target: Gal3S6S(b1-4)GlcNAc
# Procedure, shortened: as §1
# Gal3S6S(b1-4)GlcNAc6S = target: Gal3S6S(b1-4)GlcNAc6S
# Procedure, shortened: as §1
# Gal6S(b1-4)GlcNAc = target: Gal6S(b1-4)GlcNAc
# Procedure, shortened: as §1
# [21] = target: GalNAc(b1-3)Gal(a1-4)Gal(b1-4)GlcNAc(b1-3)Gal(b1-4)Glc
# Procedure, shortened: as §1
# GalNAc(b1-3)GlcNAc = target: GalNAc(b1-3)GlcNAc
# Procedure, shortened: as §1
# [22] = target: GalNAc(b1-4)GlcNAc(b1-2)Man
# Procedure, shortened: as §1
# GalNAc3S(b1-4)GlcNAc = target: GalNAc3S(b1-4)GlcNAc
# Procedure, shortened: as §1
# [23] = target: GlcNAc(a1-4)Gal(b1-4)GalNAc
# Procedure, shortened: as §1
# [24] = target: GlcNAc(b1-3)Gal(b1-4)GlcNAc(b1-2)Man(a1-3)[GlcNAc(b1-3)Gal(b1-4)GlcNAc(b1-2)Man(a1-6)]Man(b1-4)GlcNAc(b1-4)GlcNAc
# Procedure, shortened: as §1
# [25] = target: GlcNAc(b1-3)Gal(b1-4)GlcNAc(b1-3)Gal(b1-4)GlcNAc(b1-3)Gal(b1-4)GlcNAc(b1-2)[GlcNAc(b1-3)Gal(b1-4)GlcNAc(b1-3)Gal(b1-4)GlcNAc(b1-3)Gal(b1-4)GlcNAc(b1-6)]Man(a1-6)[GlcNAc(b1-3)Gal(b1-4)GlcNAc(b1-3)Gal(b1-4)GlcNAc(b1-3)Gal(b1-4)GlcNAc(b1-2)Man(a1-3)]Man(b1-4)GlcNAc(b1-4)[Fuc(a1-6)]GlcNAc
# Procedure, shortened: as §1
# [26] = target: GlcNAc(b1-4)Gal(b1-4)GlcNAc
# Procedure, shortened: as §1
# [27] = target: Man(a1-2)Man(a1-6)[Man(a1-3)]Man(a1-6)[Man(a1-2)Man(a1-2)Man(a1-3)]Man
# Procedure, shortened: as §1
# [28] = target: Man(a1-3)[Man(a1-6)]Man(a1-6)[Man(a1-2)Man(a1-3)]Man(b1-4)GlcNAc(b1-4)GlcNAc
# Procedure, shortened: as §1
# [29] = target: Neu5Ac(a2-3)Gal(b1-3)GlcNAc(b1-3)Gal(b1-3)GlcNAc
# Procedure, shortened: as §1
# [30] = target: Neu5Ac(a2-3)Gal(b1-3)GlcNAc(b1-3)GalNAc
# Procedure, shortened: as §1
# [31] = target: Neu5Ac(a2-3)Gal(b1-4)GlcNAc(b1-2)Man(a1-3)[Neu5Ac(a2-3)Gal(b1-4)GlcNAc(b1-2)Man(a1-6)]Man(b1-4)GlcNAc(b1-4)GlcNAc
# Procedure, shortened: as §1
# [32] = target: Neu5Ac(a2-3)Gal6S(b1-4)GlcNAc
# Procedure, shortened: as §1
# [33] = target: Neu5Ac(a2-6)Gal(b1-4)GlcNAc(b1-2)Man(a1-3)[Neu5Ac(a2-6)Gal(b1-4)GlcNAc(b1-2)Man(a1-6)]Man(b1-4)GlcNAc(b1-4)GlcNAc
# Procedure, shortened: as §1
# [34] = target: Neu5Ac(a2-6)Gal(b1-4)GlcNAc(b1-2)Man(a1-6)[Gal(b1-4)GlcNAc(b1-2)Man(a1-3)]Man(b1-4)GlcNAc(b1-4)GlcNAc
# Procedure, shortened: as §1
# [35] = target: Neu5Ac(a2-6)Gal(b1-4)GlcNAc(b1-2)[Neu5Ac(a2-6)Gal(b1-4)GlcNAc(b1-4)]Man(a1-3)[GlcNAc(b1-4)][Neu5Ac(a2-6)Gal(b1-4)GlcNAc(b1-2)[Neu5Ac(a2-6)Gal(b1-4)GlcNAc(b1-6)]Man(a1-6)]Man(b1-4)GlcNAc(b1-4)GlcNAc
# Procedure, shortened: as §1
# [36] = target: Neu5Ac(a2-6)Gal(b1-4)GlcNAc(b1-3)GalNAc
# Procedure, shortened: as §1
# Neu5Ac(a2-8)Neu5Ac = target: Neu5Ac(a2-8)Neu5Ac
# Procedure, shortened: as §1
# [37] = target: Neu5Ac(a2-8)Neu5Ac(a2-3)[GalNAc(b1-4)]Gal(b1-4)Glc
# Procedure, shortened: as §1
# Neu5Gc(a2-6)GalNAc = target: Neu5Gc(a2-6)GalNAc
# Procedure, shortened: as §1
binder,measurement,setting,value
B1,glycan array binding signal (z-score),[1],5.95
same,glycan array binding signal (z-score),[2],10.6
same,glycan array binding signal (z-score),[3],5.36
same,glycan array binding signal (z-score),[4],6.96
same,glycan array binding signal (z-score),[5],6.1
same,glycan array binding signal (z-score),[6],6.44
same,glycan array binding signal (z-score),[7],9.46
same,glycan array binding signal (z-score),[8],4.9
same,glycan array binding signal (z-score),[9],5.59
same,glycan array binding signal (z-score),[10],4.81
same,glycan array binding signal (z-score),[11],6.36
same,glycan array binding signal (z-score),[12],-0.062
same,glycan array binding signal (z-score),[13],-0.23
same,glycan array binding signal (z-score),[14],-0.109
same,glycan array binding signal (z-score),[15],-0.135
same,glycan array binding signal (z-score),[16],-0.107
same,glycan array binding signal (z-score),[17],-0.187
same,glycan array binding signal (z-score),Gal(b1-4)Glc,-0.191
same,glycan array binding signal (z-score),Gal(b1-4)Glc6S,-0.201
same,glycan array binding signal (z-score),[18],-0.172
same,glycan array binding signal (z-score),[19],-0.071
same,glycan array binding signal (z-score),[20],-0.039
same,glycan array binding signal (z-score),Gal3S6S(b1-4)GlcNAc,-0.193
same,glycan array binding signal (z-score),Gal3S6S(b1-4)GlcNAc6S,-0.097
same,glycan array binding signal (z-score),Gal6S(b1-4)GlcNAc,-0.181
same,glycan array binding signal (z-score),[21],-0.12
same,glycan array binding signal (z-score),GalNAc(b1-3)GlcNAc,-0.192
same,glycan array binding signal (z-score),[22],-0.129
same,glycan array binding signal (z-score),GalNAc3S(b1-4)GlcNAc,-0.052
same,glycan array binding signal (z-score),[23],-0.154
same,glycan array binding signal (z-score),[24],-0.132
same,glycan array binding signal (z-score),[25],-0.163
same,glycan array binding signal (z-score),[26],-0.166
same,glycan array binding signal (z-score),[27],-0.123
same,glycan array binding signal (z-score),[28],-0.189
same,glycan array binding signal (z-score),[29],-0.131
same,glycan array binding signal (z-score),[30],-0.117
same,glycan array binding signal (z-score),[31],-0.141
same,glycan array binding signal (z-score),[32],-0.179
same,glycan array binding signal (z-score),[33],-0.171
same,glycan array binding signal (z-score),[34],-0.195
same,glycan array binding signal (z-score),[35],-0.026
same,glycan array binding signal (z-score),[36],-0.217
same,glycan array binding signal (z-score),Neu5Ac(a2-8)Neu5Ac,-0.131
same,glycan array binding signal (z-score),[37],-0.146
same,glycan array binding signal (z-score),Neu5Gc(a2-6)GalNAc,-0.148
